Records with an inconclusive call do not appear. A number with no mark means an inactive call. Active and inactive are the calls of the source. The call rests on the fitted dose curve; in most records, active means well fitted cell-killing curve with a large enough effect; inconclusive means small, poorly fitted or top-dose-only effect; inactive means flat fitted curve, though single readings scatter.
Potency means the concentration at half of the fitted maximal effect.

The assay can be described thus: qHTS of pediatric cancer cell lines to identify multiple opportunities for drug repurposing: Primary screen for DAOY cells (AID 1347090). Further: nearly all actives have a fitted effect of over 55% in size.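 On activity change, negative = cytotoxic: plate controls were DMSO for no effect and bortezomib for full effect.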 Conditions: DAOY medulloblastoma viability, CellTiter-Glo luminescence, 48 h; series mostly up to 46 µM; activity change, negative = cytotoxic: at the top concentration. In outline: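 Eight- or eleven-point concentration series, 48 h treatment at 37 degrees C in growth media; readout CellTiter-Glo luminescence. Potency and efficacy were taken from the concentration-response curves.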
`COCC1(CO)C(=O)C2CCN1CC2` (stereo not given): the Potency was 23.5 µM (active). For the compound `CCCCCCCCc1ccc(O)cc1`, the “activity change, negative = cytotoxic” value was 9.35% [at 92.7 µM]. The same measure, in the same setting: as for `COc1ccc(CC2NCCc3cc(OC)c(OC)cc32)cc1OC` (stereo not given), the figure is -20.3%; as for `CC(C)Oc1cccc(NC(=O)c2ccccc2C(F)(F)F)c1`, -15.2% [at 92.7 µM]. Take `CCN1CCN(C(=O)Cc2ccc(Nc3ncc(F)c(Nc4ccc(C(=O)Nc5ccccc5Cl)cc4)n3)cc2)CC1`: the Potency was 3.72 µM (active). `CC(=O)N(C)c1cccc(-c2ccnc3c(C(=O)c4cccs4)cnn23)c1`: the “activity change, negative = cytotoxic” value is -7.39%. For `CCCN(CCC)c1c([N+](=O)[O-])cc(S(N)(=O)=O)cc1[N+](=O)[O-]`, the Potency is 48.6 µM (active). As for `O=c1cccc2n1CC1CNC[C@H]2C1`, the Potency was 18.7 µM (active).

`O=[N+]([O-])c1cc([N+](=O)[O-])c2ccccc2c1`: the “activity change, negative = cytotoxic” value was -9.27% [at 92.7 µM]. For the compound `Cc1ccccc1-n1c(Cn2cnc3c(N)ncnc32)nc2cccc(C)c2c1=O`, the Potency is 1.48 µM (active). As for `O=C1CCC[C@@H]2[C@H]3CCCN4CCC[C@@H](CN12)[C@@H]34`, the “activity change, negative = cytotoxic” value was -3.5%. Turning to `CC(=O)O[C@@]12CO[C@H]1C[C@H](O)[C@@]1(C)C(=O)[C@H](O)C3=C(C)[C@@H](O)C[C@@](O)([C@@H](OC(=O)c4ccccc4)[C@@H]21)C3(C)C`, the Potency was 18.7 µM (active). As to `CCCCCC[C@H]1C(=O)O[C@H](C)[C@H](NC(=O)c2cccc(NC=O)c2O)C(=O)O[C@@H](C)[C@@H]1OC(=O)CC(C)C`, the Potency is 0.0372 µM (active). For `c1cc2ccc3cccc4ccc(c1)c2c34`, the “activity change, negative = cytotoxic” value is -6.67% [at 92.7 µM]. Consider `CC[C@H]1C=CC=CC[C@@H](C)[C@H](O)[C@@](C)(O)C(=O)[C@@H](C)[C@H](O)[C@@H](C)C(=O)[C@@H](C)[C@H](O)[C@@H](C)C=CC(=O)O[C@@H]2[C@@H](C)[C@H](CC1)O[C@]1(CC[C@H](C)[C@H](C[C@@H](C)O)O1)[C@H]2C`, for which the Potency is 0.0037 µM (active).
